Compound activity (PubChem BioAssay)
aSyn UTR act – Activators via SNCA 5'UTR binding, MLPCN. alpha-synuclein 5'UTR reporter, activators screen. hit rate 7.1% among 300,000. activity score, % (tested at 7.5 µM), hits read low; in the data active means activity score below about -60%
A number is an active result; - = inactive. Only a sample is shown.

SMILES	aSyn UTR act
CCSc1ncnc2c1oc1ccccc12	-64.3
COc1ccc(NC(=S)NNC(=O)c2cccs2)cc1	-80.6
O=C(OCn1ncc(Cl)c(Cl)c1=O)c1ccc(C(F)(F)F)cc1	-117
COc1ccc(/C=C/C(=O)C(C(N)=O)=C2SCCS2)cc1	-109
COc1ccc2c(C(=O)CN3CCC(C)CC3)c[nH]c2c1	-76
Cc1ccc(NC(=O)COc2ccc(C3SCCS3)cc2)cc1	-69.4
O=C(NC1CCCC1)c1cc2ccccc2o1	-107.2
COc1ccccc1C(=O)Oc1ccccc1C(=O)Nc1ccccc1	-162.9
COCCn1c(C)cc(C(=O)COC(=O)c2ccc(Cl)c(S(N)(=O)=O)c2)c1C	-103.3
CN(C)c1ccc(-c2nc3ccccc3n2C)cc1	-
O=C(O)c1cccc(N/N=C/c2ccc(OC(F)(F)F)cc2)c1	-
Nc1c(N=Nc2cccc(Cl)c2)c(=O)[nH]n1-c1ccccc1	-66.1
c1ccc(Nc2nc3ccccc3o2)cc1	-188.7
O=C(CCN1CCN(c2ccccc2)CC1)N/N=C/c1ccccc1O	-
O=C(CSc1nnc(-c2ccccc2)o1)Nc1ccccc1F	-
O=C(COC(=O)Cn1cnc2ccccc21)Nc1ccc2c(c1)C(=O)c1ccccc1C2=O	-153.1
CCOC(=O)c1cc(-c2ccccc2)sc1N	-94.1
COc1ccc(CCC(=O)Nc2ccc(-c3noc(-c4ccc(OC)c(OC)c4)n3)cc2)cc1	-158
CC(C)c1ccc(C(=O)NN2C(=O)C3CCCCC3C2=O)cc1 (stereo unspecified)	-84.9
S=C(N=Nc1ccccc1)NNc1ccccc1	-132.2
Cc1c(C(=O)NCc2ccccn2)oc2ccccc12	-138
O=C(CSc1nc2ccccc2o1)NCc1ccc2c(c1)OCO2	-79
CCOC(=O)c1ccc(N=Nc2c(C)c(C#N)c(O)[nH]c2=O)cc1	-74
CSc1cccc(NC(=O)/C=C/c2cccc(Cl)c2)c1	-218
COc1ccccc1C(=O)Nc1ccccc1SC(=O)c1ccccc1OC	-112
SMILES	aSyn UTR act
Cc1ccc(/C=N\NC(=O)c2ccc3c(c2)OCO3)o1	-81
Cc1nc(NC(=O)c2oc3ccccc3c2C)sc1C(=O)N(C)C	-192.5
O=C(NC(=S)Nc1ccc2c(c1)OCCO2)c1ccco1	-114
Cc1ccc(C)c(OCCn2nnc3ccccc32)c1	-70
O=C(Nc1ccc2c(c1)OCCO2)c1ccc(Cl)c([N+](=O)[O-])c1	-105
Cc1cc(/C=C2\NC(=S)N(C)C2=O)ccc1N1CCCC1	-206
CN(C)c1oc(/C=C/c2ccccc2)nc1C#N	-262
N/C(=N\OC(=O)/C=C/c1ccccc1)c1cccnc1	-159.2
CC(C)(C)c1ccc(OCc2cnc(Cl)s2)cc1	-105
O=C(/C=C/c1ccccc1)OCc1cncs1	-103
O=C(Nc1ccc2nsnc2c1)NC1CCCCC1	-197
CNC(=O)c1ccc(NC(=O)/C=C/c2cccc(F)c2)cc1	-98
Cc1ccc(C(=O)N/N=C2\SCC(=O)N2c2cc(C)ccc2C)cc1	-94
O=C(N/N=C/c1cc([N+](=O)[O-])ccc1O)c1ccc(COc2ccc3c(c2)CCC3)o1	-
COc1ccc(-c2ccc(SC)nn2)cc1	-
Cc1ccc(OCc2ccc(C(=O)N3CCOCC3)cc2)cc1C	-66
N#Cc1ccccc1NC(=O)c1ccccc1OCC(=O)NCc1ccco1	-68
Oc1ccc(-c2csc(-c3cccnc3)n2)c(O)c1	-100.9
N#CCC(=O)Nc1ccc(C(=O)OCC(=O)c2ccc3c(c2)OCO3)cc1	-89
O=C(Nc1nnc(C2CCCO2)s1)c1cccs1 (stereo unspecified)	-90
Clc1ncccc1-c1nc2ccccc2s1	-149
COc1ccc(-c2cn3ccccc3n2)cc1OC	-171
CC(C)c1ccc(S(=O)(=O)c2cc3cc(Br)ccc3oc2=O)cc1	-62.5
Cc1cccc(OCC(=O)Nc2sc3c(c2C#N)CCC3)c1	-99.5
O=C(N/N=C/c1cn(-c2cccs2)nc1-c1ccccc1)c1ccc(O)cc1	-65
SMILES	aSyn UTR act
O=C(COc1ccccc1Cl)Nc1ccc2c(c1)OCCO2	-151
O=C(NCc1ccco1)/C(=C/c1ccc(C(F)(F)F)cc1)c1nc2ccccc2[nH]1	-94
Cc1cc(C(=O)Nc2cccc(C(=O)O)c2)c(C)o1	-92
Cc1nc(NC(=O)c2ccccc2)nc2cc3c(cc12)OCO3	-127
CN(C)CCn1cnc2c(c1=N)C(c1ccccc1)c1ccc3ccccc3c1O2 (stereo unspecified)	-
CCOC(=O)/C=C/c1cnn(-c2ccccc2)c1	-113
O=C(/C=C\c1ccco1)Nc1cc([N+](=O)[O-])ccc1F	-
CCn1c(C)csc1=NC(=O)c1ccccc1	-112.1
COc1cc(/C=C(/C(=O)c2cccs2)c2nc3ccccc3[nH]2)cc(OC)c1O	-224.4
Clc1ccc(-n2nnc(-c3cccnc3Cl)n2)cc1Cl	-108.5
Cc1onc(-c2ccccc2Cl)c1C(=O)Nc1nc2c(s1)CCCC2	-121
Cc1ccc2nc(N(CCCN(C)C)C(=O)c3cc(-c4cccs4)nc4ccccc34)sc2c1	-
CN(C)c1ccc(/C=N/NC(=O)c2ccc3c(c2)OCO3)cc1	-104
CC1CCc2onc(C(=O)NCc3ccco3)c2C1 (stereo unspecified)	-64
Cc1ccc(S(=O)(=O)Oc2ccc(C)cc2/C=N/N=C2\NC(=O)C(C)S2)cc1 (stereo unspecified)	-66
O=C(NCCSc1ccccc1)c1ccc(Br)cc1	-66.7
COc1ccc(N=Nc2n(C)c3ccccc3[n+]2C)cc1	-
COC(=O)c1ccc(NC(=O)Nc2ccc(F)cc2F)cc1	-110.9
CCOC(=O)NC(=O)CSc1nc(-c2ccc(C)c(C)c2)cn1-c1ccccc1	-154
CC(C)c1ccc(NCCC(=O)c2cccs2)cc1	-217
CSc1nc(N)n2nc(-c3ccccc3)cc2n1	-118.6
C/C(=N\NC(=O)c1ccc(CN2CCOCC2)cc1)c1ccc(NC(=O)c2ccccc2)cc1	-76.5
O=C(CSCc1ccco1)N1CCc2ccccc21	-83
Cc1cnc(NC(=O)c2ccc(-c3nc4ccccc4s3)o2)s1	-84
Cc1ccccc1OCC(=O)Nc1ccc2c(c1)OCCO2	-180
SMILES	aSyn UTR act
O=C(N/N=C/c1ccc2ccccc2c1)c1ccc(COc2ccc3c(c2)CCC3)o1	-72.3
CN1CCN(C(=O)c2cc(-c3ccccc3)on2)CC1	-80.2
CCN(CC(=O)Nc1c(F)cccc1F)C(=O)/C=C/c1ccc(S(=O)(=O)N2CCCCCC2)cc1	-
COc1cc(-c2nc(-c3ccc(Br)o3)no2)cc(OC)c1OC	-76.3
CNc1ncc(C(=O)c2ccc(Cl)c(Cl)c2)s1	-148.5
O=C(Nc1ccc(Cl)cc1)c1ccc(OC2CSC2)cc1	-90.1
CCOC(=O)N1CCN(C(=O)CCCOc2ccccc2)CC1	-114.7
O=C(/C=C/c1ccccc1)Nc1ccc(CN2CCOCC2)cc1	-87.5
COc1ccc(/C=N/Nc2nccnc2Cl)c(OC)c1	-111
COc1ccc2oc(=O)c(-c3nnc(NCc4ccco4)s3)cc2c1	-253
O=C(CN1C(=O)C2C3C=CC(C3)C2C1=O)Nc1ccc2c(c1)OCCO2 (stereo unspecified)	-116
CCn1c(=O)c2cc(C(=O)NCCCOC)sc2c2ccccc21	-85
C(=C\c1nc(N2CCCCCC2)c2ccccc2n1)/c1ccccc1	-71
Fc1ccc(-c2nc3ccccc3[nH]2)cc1	-96
O=C(COCc1cc(-c2ccc3c(c2)OCO3)on1)N1CCCCC1	-90
CCc1nnc2c3cnn(-c4ccccc4)c3ncn12	-183
O=C(CCc1ccccc1)Nc1ccc2c(c1)OCCO2	-102.2
